# TDP1 cell noCPT: qHTS for Inhibitors of human tyrosyl-DNA phosphodiesterase 1 (TDP1): qHTS in cells in absence of CPT | AID 686978, 2013 | 420,000 tested, 15% active | Potency, µM (titrated, usually from 46.2 µM), without a hit: at the top dose activity change, negative = growth inhibition, hits mostly inhibitors | DT40 Tdp1-/- hTDP1 cells, no CPT, ATP luminescence, 48 h; also: potency is read from the fitted curve at half-maximal effect; nearly all actives have a fitted effect of over 55% in size
#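 DT40 Tdp1-/-;hTDP1 cells, no CPT (DMSO vehicle only), 400 cells/well; compounds pin-transferred; ≥48 hr, 37 °C; CellTiter-Glo 30 min RT dark, luminescence read.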
# Giardia killer: Giardia lamblia killing | Giardia lamblia trophozoite viability | 340,000 tested, 0.15% active | activity change, % at 7.66 µM, hits read low; in the data active = activity change below about -80%; inconclusive = between about -30% and that limit;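 also: parasites exposed to compound for two days anaerobically before the ATP read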
#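 Viability, read as ATP luminescence: trophozoites at 100 cells/well, compound added, 48 hrs anaerobic at 37 deg C, then 15-30 min room-temperature development before reading.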
# DT40 TDP1 CPT: growth inhibition of DT40 Tdp1-/-;hTDP1 cells with camptothecin (screen for TDP1 inhibitors). chicken DT40 Tdp1-/-;hTDP1 cells + 20 nM CPT, ATP luminescence, 48 h. Potency, µM (series often up to 46.2 µM), for the others: at the top dose activity change, negative = growth inhibition, hits mostly inhibitors. 420,000 tested, 12% active. AID 686979; also: potency is read from the fitted curve at half-maximal effect; nearly all actives have a fitted effect of over 55% in size
#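 Chicken DT40 Tdp1-/- cells stably complemented with human TDP1 were seeded at 400 cells/well in medium containing 20 nM camptothecin, exposed to pin-transferred compounds, and grown at 37 °C for at least 48 hr. Viability was read as ATP luminescence.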
# IL1B secr inh: inflammasome signaling inhibition, IL-1 beta readout; THP-1 LPS/ATP IL-1B secretion, AlphaLISA, 16 h; active compounds read low; activity change, % at 57.5 µM; 360,000 tested, 4.7% active; in the data active = activity change below about -50%; inconclusive = mostly about -30% to -49%
#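 Secreted IL-1B measured by AlphaLISA bead assay after 16 h compound exposure of THP-1 cells; compounds (final up to 57.5 uM) added 1 h before LPS (250 ng/mL) and ATP (1.25 mM) stimulation; lower signal means less secretion.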
# TDP1 inh: inhibitors of human tyrosyl-DNA phosphodiesterase TDP1; recombinant TDP1, AlphaScreen DNA substrate cleavage; Potency, µM (highest dose often 130 µM), for the others: at the top dose activity change, negative = inhibition, most hits filed as inhibitors; 350,000 tested, 0.28% active; AID 485290; also: potency is read from the fitted curve at half-maximal effect; nearly all actives have a fitted effect of over 40% in size
# Target sequence (Q9NUW8 whole entry, looked up): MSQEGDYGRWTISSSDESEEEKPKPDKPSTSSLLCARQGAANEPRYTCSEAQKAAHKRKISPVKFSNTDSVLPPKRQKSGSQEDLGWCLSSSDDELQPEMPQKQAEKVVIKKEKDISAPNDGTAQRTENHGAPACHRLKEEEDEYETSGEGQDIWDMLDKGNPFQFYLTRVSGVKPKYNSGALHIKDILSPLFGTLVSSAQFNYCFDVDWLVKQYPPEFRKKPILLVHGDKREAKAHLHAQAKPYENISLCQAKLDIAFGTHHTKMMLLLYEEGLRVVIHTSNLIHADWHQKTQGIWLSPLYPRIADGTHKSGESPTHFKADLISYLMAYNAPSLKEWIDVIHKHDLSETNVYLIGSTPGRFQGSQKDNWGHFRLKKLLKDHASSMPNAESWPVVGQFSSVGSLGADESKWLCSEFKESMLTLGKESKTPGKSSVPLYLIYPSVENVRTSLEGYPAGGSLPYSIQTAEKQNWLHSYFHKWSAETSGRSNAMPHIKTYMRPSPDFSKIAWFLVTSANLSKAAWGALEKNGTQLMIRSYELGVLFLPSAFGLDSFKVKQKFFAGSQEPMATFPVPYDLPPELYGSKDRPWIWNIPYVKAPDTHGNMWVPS
#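 Steps: enzyme plus compound, 15 min RT; add biotin/phosphotyrosine-FITC oligonucleotide (15 nM final), react 5 min; add donor/acceptor beads (10 ug/ml final), 10 min; read AlphaScreen. Tdp1 at 1 nM final.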
# ELG1 repair inh: blocks ELG1-dependent DNA repair in HEK293T cells; HEK293T ELG1-luciferase reporter, luminescence, 16 h; DNA damage induced by 5-fluorouridine; Potency, µM (series often up to 46.1 µM), inactives show at the top dose activity change, negative = inhibition, most hits filed as inhibitors; 330,000 tested, 2.3% active; AID 504467; also: potency is read from the fitted curve at half-maximal effect; nearly all actives have a fitted effect of over 55% in size
#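 Quantitative HTS, concentration-response format. 2,000 cells/well co-treated with 5-fluorouridine and compound, 16 hr in 5% CO2 at 37 °C; ONE-Glo luminescence read after 30 min.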
# Starred values were filed as active, the others as inactive; u = inconclusive; x = no result given. Most compounds without a hit are left out; they make up all but 19% or so of the library. Unless noted, calls follow the shape of the dose curve; as a rule, active = well fitted curve in the direction sought with a large enough effect; inconclusive = small, poorly fitted or top-dose-only effect, or another doubt; inactive = no such curve, though single readings can be large; an effect the other way counts as inactive or inconclusive. % is scaled to controls: 0 for no effect and ±100 for the full control effect.
SMILES,TDP1 cell noCPT,Giardia killer,DT40 TDP1 CPT,IL1B secr inh,TDP1 inh,ELG1 repair inh
O=C(/C=C/c1ccc(F)cc1)NC(=S)Nc1ccccc1,21µM*,10,u,u,x,7%
C#CCN(C[C@H]1[C@H](OC(=O)NCc2ccco2)[C@H](OC(=O)NCc2ccco2)C[C@H]2C(=O)N(c3ccccc3)C(=O)[C@@H]12)S(=O)(=O)c1ccc(C)cc1,u,x,2%,-8,x,x
CCC1CCCCN1CCCNC(=O)CSc1nc2nc(C)c(Cc3ccc(C)cc3)c(C)n2n1 (stereo unspecified),u,-7,23µM*,u,4%,-16%
Cc1ccc(Cl)cc1NC(=O)CN1C(=O)c2ccccc2Sc2ncccc21,u,x,u,x,3%,x
COc1cccc(CN2CCCC(CNC(=O)c3ccc(F)cc3)C2)c1OC (stereo unspecified),-19%,6,-5%,-9,2%,6%
O=C(Nc1nnc(-c2ccc(F)cc2)o1)c1cccc([N+](=O)[O-])c1,3.3µM*,u,3.7µM*,95,4%,u
O=C(NCCN1CCOCC1)c1ccc2c(c1)N(Cc1c(F)cccc1Cl)C(=O)c1ccccc1S2,u,20,u,0,6%,16%
CCOc1ccc(N2C(=O)C3C(c4ccc(OC)cc4OC)NC(CCSC)(C(=O)OC)C3C2=O)cc1 (stereo unspecified),-4%,14,-9%,14,x,u
CNc1snc(C)c1C(=O)OCC(=O)Nc1ccc(C)cc1F,10µM*,9,u,-7,-5%,13µM*
c1ccc(COn2c(-c3ccccc3)nc3c2CCc2nonc2-3)cc1,26µM*,2,u,2,6%,u
O=C1CC(SC(=Nc2ccccc2)Nc2ccccc2)C(=O)N1c1cccc(Cl)c1 (stereo unspecified),18µM*,13,u,-6,0%,-17%
CC(C)(C)c1cc(CCC(=O)NNC(=S)NC(=O)c2ccccc2)cc(C(C)(C)C)c1O,3.7µM*,-16,4.1µM*,169,9%,17%
Cc1nnc(SCC(=O)N2CCN(Cc3ccccc3)CC2)s1,u,8,0%,-3,-1%,-3%
COC(=O)C1=C(C)NC(=O)/C1=C\c1cc(C)n(-c2cc(C)cc(C)c2)c1C,u,4,u,-60*,10%,u
CCOC(=O)COc1coc(CN2CCN(c3ccc(F)cc3)CC2)cc1=O,20%,2,16%,20,-1%,-2%
C=C(C)COc1ccc2c(C)c(CCC(=O)NC3CC3)c(=O)oc2c1,u,18,18µM*,-11,1%,0%
Cc1cc(CN(C)C(=O)c2ccc3nc(Cc4ccccc4F)oc3c2)on1,u,4,u,-81*,0%,-1%
Cc1ccccc1NC(=O)CCN1C(=O)c2ccccc2Sc2ncccc21,u,x,-27%,x,5%,x
O=C(C[n+]1ccn(CCCNP2(=O)C=C(c3ccccc3)OC(c3ccccc3)=C2)c1)c1cccs1,-20%,5,15µM*,u,5%,4%
CCOC(=O)c1c(C)[nH]c(-c2csc(C)n2)c1C,13µM*,-14,u,-15,8%,u
CCCSc1nnc(NC(=O)CCc2ccccc2)s1,-9%,-11,-5%,48,0%,14%
Cc1ccccc1C(=O)N1CCC(C(=O)Nc2ccc(C)c(S(=O)(=O)N3CCCCC3)c2)CC1,5.8µM*,13,13µM*,-26,3%,u
CCN(C(=S)Nc1cccc2ccccc12)c1ccccc1,10µM*,x,u,-3,x,x

# Screens: PubChem, National Center for Advancing Translational Sciences (NCATS)
